Test [1] is described as follows: blockers of polyQ-driven CASP3 activation – cell-based (AID 1583). The note with it: polyglutamine-induced caspase-3 activation, cell assay; stronger effect = higher value;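 tested at 10 µM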.
Test [2] can be described thus: yeast 75Q aggregation reduction – 75Q-TubU reporter (AID 1593). The note with it: Yeast 75Q polyglutamine aggregation reporter.
Test [3] in a line: restoration of touch response, mutant HTT neurons – whole organism, C. elegans mechanosensory neurons, N-terminal huntingtin (AID 1599). The note with it: C. elegans polyQ-huntingtin mechanosensory neurons, stronger effect = higher value.
Test [4] can be described thus: blockers of cytochrome c efflux from mitochondria – biochemical, purified mitochondria (AID 1603).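 Note: mouse liver mitochondria challenged with calcium chloride; signal normalized to the plate average as 100%.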 Particulars: stronger effect = lower value.
The nature of test [5]: polyglutamine aggregate formation blockers (AID 1604). The note with it: polyglutamine-induced protein aggregation inhibition assay; stronger effect = higher value; tested at 2.5 µM.
A short description of test [6]: glutamate transport activators, MN-1 cells, MN-1 cell line (AID 1612).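 Note: tested at 1 µM final; 0% = mean of DMSO vehicle wells on each plate; positive means more glutamate uptake than control and negative means less.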 Particulars: MN-1 motor neuron cells, stronger effect = higher value.
Test [7] is described as follows: 75Q-TubH aggregate inhibition, S. cerevisiae, yeast (AID 1616). The note with it: S. cerevisiae 75Q-TubH polyglutamine aggregation suppression; stronger effect = higher value.
Test [8] is described as follows: compounds altering viability of human ES cells (AID 493140).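 Note: cells exposed to compounds for four days before counting.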 The note with it: human embryonic stem cell survival screen; stronger effect = higher value.
Test [9] in a line: signal quenchers or enhancers, Cy5 substrate/SSB – biochemical, NIH Clinical Collection, E. coli SSB, artefact control for HCV NS3 helicase inhibitor project (AID 743268). The note with it: Cy5-oligo bound E. coli SSB, fluorescence interference.
The subject of test [10] is Hepatitis C virus NS3 helicase. Briefly: blockers of NS3h binding to DNA – biochemical, fluorescence polarization, NIH Clinical Collection, primary screen (AID 743270). The note with it: NS3 helicase binding to Cy5-dT15 DNA, stronger effect = higher value, concentration not given here. In general terms: In fluorescence polarisation assays a small probe gives low polarisation when free and higher when bound to something large.

The target of test [11] is Single-stranded DNA-binding protein (Escherichia coli (strain K12)) (UniProt P0AGE0). Briefly: SSB-ssDNA binding inhibitors – biochemical, fluorescence polarization, NIH Clinical Collection, counter-screen for HCV NS3 helicase inhibitor project (AID 743271; in the data active = inhibition above about 28%). Particulars: E. coli SSB-DNA binding, stronger effect = higher value, concentration not given here.
Test [12] can be described thus: compounds distorting NS3 helicase fluorescence signal – biochemical, NIH Clinical Collection, artefact control for HCV NS3 helicase inhibitor project (AID 743272).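 Note: HCV NS3 helicase with a Cy5 labelled single stranded DNA probe.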 Particulars: fluorescence interference counterscreen, HCV NS3 helicase assay; stronger effect = lower value. For orientation: Counterscreens check selectivity or assay interference.
Test [13] is described as follows: modulation of C. elegans fzo-1 (AID 1259413).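 Note: fzo-1 mutant C. elegans worms in liquid wells.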 The note with it: C. elegans fzo-1 modulator screen, mean read-out; stronger effect = higher value.
Test [14] concerns the target Mitogen-activated protein kinase 7 (Homo sapiens) (UniProt Q13164). Description: Gal4-ERK5 driven luciferase induction – cell-based, HTS, primary screen (AID 1508626;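 active = luciferase signal above three times the same-plate solvent-only control wells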;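 note: luciferase driven by Gal4-ERK5 fusion binding five Gal4 sites before minimal TATA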). Particulars: HeLa Gal4-ERK5 transactivation, 18 h, at 5 µM, stronger effect = higher value.
The nature of test [15]: galactose survival enhancers in mitochondrial complex I cybrids – cell-based, galactose medium, ATP luminescence, primary screen (AID 1645843;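 active = z-score of at least 1.8 in each of two replicates, scored against plate mean and spread of sample wells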;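 note: positive z means more ATP and so rescue of galactose-driven cybrid death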). The note with it: complex I mutant cybrid cells, 72 h, stronger effect = higher value.
Another test concerns R275C/beta1. Description: BK channel mutant inhibitors and activators – cell-based, U2OS BacMam, thallium flux, beta subunits, selectivity assay, profiling panel (AID 1259406;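 active = thallium flux through the channel raised or lowered by more than 3 SD from vehicle-only wells, actives on both sides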;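 note: initial slope of Thallos dye fluorescence rise after thallium is added; log ratio against the mean of 0.3% DMSO vehicle wells on the same plate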). Particulars: U2OS BacMam BK variants, at 30 µM.
A further test has as its system R275C/beta2Delta. The description is as above. Particulars: U2OS BacMam BK variants, at 30 µM.
In a further test the test system is R275C/beta4. The test is described as above. The note with it: U2OS BacMam BK variants, at 30 µM.
Another test has as its system R275C/Slo1WT/beta2. The description is as above. The note with it: U2OS BacMam BK variants, at 30 µM.

We go through five molecules from PubChem BioAssay.

Where “and” joins values, the source holds several entries; their conditions need not be identical. Identical values can stand only once. For part of these data: Measured potencies and affinities stand elsewhere. Calls of active or inactive are those of the source. Unless noted, the rule behind the calls is not given here.

Sequence of Mitogen-activated protein kinase 7 (Homo sapiens) (Q13164 whole entry, looked up, the tested form may be a part): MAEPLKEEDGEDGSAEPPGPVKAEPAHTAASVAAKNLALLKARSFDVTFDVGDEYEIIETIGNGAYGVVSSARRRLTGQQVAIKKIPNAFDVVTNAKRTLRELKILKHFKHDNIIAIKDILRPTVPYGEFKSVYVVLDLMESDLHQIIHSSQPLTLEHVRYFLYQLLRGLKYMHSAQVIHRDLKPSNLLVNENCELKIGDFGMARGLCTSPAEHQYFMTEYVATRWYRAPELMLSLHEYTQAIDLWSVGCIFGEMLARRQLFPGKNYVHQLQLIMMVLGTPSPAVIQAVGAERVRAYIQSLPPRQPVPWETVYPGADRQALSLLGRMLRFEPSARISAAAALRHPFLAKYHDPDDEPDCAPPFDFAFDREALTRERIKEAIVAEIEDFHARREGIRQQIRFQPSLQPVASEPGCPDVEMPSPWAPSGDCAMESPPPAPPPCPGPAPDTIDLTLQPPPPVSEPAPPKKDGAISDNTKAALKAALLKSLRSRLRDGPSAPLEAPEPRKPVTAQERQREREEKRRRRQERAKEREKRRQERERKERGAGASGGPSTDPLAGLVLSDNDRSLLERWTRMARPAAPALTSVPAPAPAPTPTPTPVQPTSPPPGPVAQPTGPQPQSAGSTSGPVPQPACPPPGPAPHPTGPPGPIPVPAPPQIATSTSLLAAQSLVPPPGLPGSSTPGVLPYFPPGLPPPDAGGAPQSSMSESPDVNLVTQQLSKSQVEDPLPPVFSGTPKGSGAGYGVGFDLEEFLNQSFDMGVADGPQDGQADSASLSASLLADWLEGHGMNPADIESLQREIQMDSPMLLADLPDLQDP

The inhibition is the relative decrease from the control value, in per cent. On to `CN(C)CCOC(c1ccc(Cl)cc1)c1ccccn1` (configuration not stated), for which the inhibition in test [1] is -21.2%; in test [10], -5% (inactive); in test [11], -3.53% (inactive). The score in test [2] came out at 1.7. This molecule gave a rescue above control in test [3] of -1.97. In test [4], the cytochrome c release ratio amounted to 0.83. Also, in test [5], the inhibition of aggregation was 44.8%. For the same molecule, the glutamate uptake change in test [6] is 21.1%. The molecule also had an aggregation suppression score in [7] of 1.21. The survival in test [8] is 2.92 (inactive). Moreover, the fluorescence ratio in test [9] is 1.05 (inactive); in test [12] it was 1.03 (inactive). Moreover, the mean signal in test [13] was 244 (inactive). In addition, in test [14], the luciferase signal is 88 AU (inactive). The z-score in [15] was 1.09 (inactive). Moreover, the log fold change Tl+ flux in the test with R275C/beta1 is -0.0266 (inactive); with R275C/beta2Delta, 0.0559 (inactive); with R275C/beta4, 0.0288 (inactive); with R275C/Slo1WT/beta2, -0.0144 (inactive).
As to `CCCNCC(O)COc1ccccc1C(=O)CCc1ccccc1` (configuration not stated), the inhibition is -14.1% in test [1], -5% (inactive) in test [10] and -2% (inactive) in test [11]. In test [2], this molecule registered a score of 1.02. In test [3], this molecule displayed a rescue above control of 2.07. Moreover, the cytochrome c release ratio in test [4] stood at 1.16. In test [5], this molecule came in with an inhibition of aggregation of 21.6%. In addition, the glutamate uptake change in test [6] came to 9.21%. For the same molecule, the aggregation suppression score in test [7] turned out to be 0.81. The survival in test [8] is 6.75 (inactive). In addition, the fluorescence ratio in test [9] is 1.02 (inactive); in test [12] it was 0.99 (inactive). The mean signal in test [13] is 272 (inactive). In addition, in [14], the luciferase signal is 116 AU (inactive). Moreover, the z-score in test [15] is -1.23 (inactive) and -1.36 (inactive) and -0.68 (inactive). Moreover, the log fold change Tl+ flux in the test with R275C/beta1 was 0.184 (active); in the test on R275C/beta2Delta it was 0.136 (active); in the test on R275C/beta4, 0.153 (active); with R275C/Slo1WT/beta2, 0.0285 (inactive).
Consider `c1ccc2[nH]c(-c3cscn3)nc2c1`, for which the inhibition in test [1] was -3.31%; in test [10], 0.45% (inactive); in test [11] it was -0.48% (inactive). Also, in [2], the score turned out to be 0.53. In test [3], this molecule showed a rescue above control of -3.36. The cytochrome c release ratio in test [4] was 1.13. For the same molecule, in test [5], the inhibition of aggregation was 30.1%. The glutamate uptake change in test [6] is -14%. The molecule also registered an aggregation suppression score in [7] of 0.142. For the same molecule, the survival in test [8] was 7.75 (inactive). The values for the fluorescence ratio in test [9] and in test [12] were 1.06 (inactive) and 0.97 (inactive), respectively. Also, the mean signal in test [13] is 278 (inactive). Besides, in test [14], the luciferase signal was 12 AU (inactive). In addition, in test [15], the z-score was 0.46 (inactive). In addition, the log fold change Tl+ flux in the test on R275C/beta1 is -0.0377 (inactive); in the test with R275C/beta2Delta, -0.0148 (inactive); in the test on R275C/beta4 it was -0.00629 (inactive); in the test on R275C/Slo1WT/beta2 it was 0.0186 (inactive).
Regarding `CN(CCOc1ccc(CC2SC(=O)NC2=O)cc1)c1ccccn1` (configuration not stated), the fluorescence ratio in [9] is 1.05 (inactive) and 0.99 (inactive); in test [12], 1.01 (inactive) and 0.96 (inactive). In addition, the inhibition is -1.19% (inactive) in [10]; 4.52% (inactive) and -0.87% (inactive) in test [11]. The mean signal in test [13] is 290 (inactive). The luciferase signal in [14] was 72 AU (inactive). Moreover, in [15], the z-score was 0.19 (inactive) and 0.27 (inactive). In addition, the log fold change Tl+ flux is 0.113 (active) and 0.178 (active) with R275C/beta1; 0.0398 (inactive) and 0.0538 (inactive) in the test on R275C/beta2Delta; 0.0706 (inactive) and 0.0705 (inactive) in the test with R275C/beta4; -0.0105 (inactive) and 0.0261 (inactive) with R275C/Slo1WT/beta2.
`NC(=O)c1cnccn1`: the inhibition in [1] was -0.34%; in test [10] it was -4.09% (inactive); in test [11], -2.76% (inactive). In [2], the score came out at 1.27. The rescue above control in [3] was -9.49. Besides, the cytochrome c release ratio in test [4] was 1.22. Moreover, the inhibition of aggregation in [5] was determined as 69.8%. Also, the glutamate uptake change in test [6] was 25.2%. The aggregation suppression score in test [7] is 0.921. The survival in [8] was 19.9 (inactive). For the same molecule, the values for the fluorescence ratio in [9] and in [12] were 0.1 (active) and 0.96 (inactive), respectively. Also, the mean signal in test [13] is 263 (inactive). Besides, in test [14], the luciferase signal is 48 AU (inactive). Further, the z-score in test [15] is 0.985 (inactive) and -0.015 (inactive). Further, the log fold change Tl+ flux is 0.0553 (inactive) in the test with R275C/beta1, -0.0119 (inactive) in the test with R275C/beta2Delta, -0.0116 (inactive) in the test with R275C/beta4 and 0.0474 (inactive) in the test with R275C/Slo1WT/beta2.
